SMILES strings stand for the structures. Results filed as inconclusive are left out. A call without a number means that no potency is given here. Activity calls are given as the source filed them. The call rests on the fitted dose curve; in most records, active means well fitted activation curve with a large enough effect in the signal ratio in the repeat runs (not every such curve was filed as active); inconclusive means weak or mixed curves; inactive means flat fitted curve, though single readings scatter; the % refers to the signal ratio.
Potency means the concentration at half of the fitted maximal effect.

A short description of the experiment: qHTS assay to identify small molecule agonists of the hypoxia (HIF-1) signaling pathway (AID 1224846). The following applies: HRE-bla ME-180 cells, beta-lactamase ratio, 17 h; series mostly up to 76.8 µM. The text has this:
U.S. Tox21 Program National Center for Advancing Translational Sciences [NCATS] NIH Chemical Genomics Center [NCGC] U.S. Environmental Protection Agency [EPA] National Institutes of Environmental Health Sciences [NIEHS] National Toxicology Program [NTP] U.S. Food and Drug Administration [FDA] Tox21 Assay Overview: Hypoxia-inducible factor-1 (HIF-1) is the major hypoxia-regulated transcription factor that controls cellular responses to low oxygen concentration. HIF-1 is composed of two subunits: hypoxia responsive HIF-1-alpha and constitutively expressed HIF-1-beta, which is also known as aryl hydrocarbon receptor nuclear translocator. During hypoxic conditions, HIF-1-alpha heterodimerizes with HIF-1-beta and translocates into the nucleus where the HIF-1 complex binds to the hypoxia-response element (HRE) and activates expression of target genes such as VEGF (vascular endothelial growth factor). The HIF-1 pathway is essential to normal growth and development, and is involved in the pathophysiology of cancer, inflammation, and ischemia. Using a beta-lactamase reporter-gene under control of the hypoxia response element, a cell-based assay [CellSensor(TM) HRE-bla ME-180 from Life Technologies, Carlsbad, CA] was used to measure hypoxia-induced signaling. Tox21 10K library compounds were measured for their ability to induce the reporter gene activity.
Tox21 Assay Protocol Summary: HRE-bla ME-180 cells were dispensed at 2,000 cells per well in 6 uL of assay medium containing 0.5% dialyzed FBS into black wall/clear-bottom 1536-well plates using a Multidrop Combi (Thermo Scientific, Waltham, MA) dispenser. After the assay plates were incubated at 37C and 5% CO2 for 5 hrs, 23 nL of compounds dissolved in DMSO, positive controls or DMSO only was transferred to each well of the assay plate using a Pintool station (Kalypsys, San Diego, CA). The assay plates were incubated at 37C and 5% CO2 for 17 hrs. One uL of LiveBLAzerTM B/G FRET substrate (CCF4-AM) (Life Technologies) was added to each well using a Flying Reagent Dispenser (Aurora Discovery, San Diego, CA).
On the technique in general: In qHTS, concentration-response curves come from the screen itself.
On to `C#CCC1=C(C)C(OC(=O)C2C(C=C(C)C)C2(C)C)CC1=O` (stereo not given), for which the Potency entry was “inactive”.
Take `Brc1cccc(-c2ccccc2)c1`: the Potency result is “inactive”.
The entry for `C#CC1(O)CCCCC1` is “inactive”; for `C[C@H]1[C@H](c2ccc(Cl)cc2)SC(=O)N1C(=O)NC1CCCCC1` it is “inactive”; for `O=S1(=O)OCC2C(CO1)C1(Cl)C(Cl)=C(Cl)C2(Cl)C1(Cl)Cl` (stereo not given) it is “inactive”.
The entry for `CC#C[C@]1(O)CC[C@H]2[C@@H]3C[C@H](C)C4=CC(=O)CC[C@]4(C)[C@H]3CC[C@@]21C` is “inactive”; for `c1cc[n+]2c(c1)-c1cccc[n+]1CC2` it is “inactive”; for `Cc1cnc2c(C(=O)O)c(Cl)ccc2c1` it is “inactive”.
On to `Clc1ccc(C2(Cn3cncn3)OCCO2)c(Cl)c1`, for which the Potency result is “inactive”.
The entry for `CCCCN(CCCC)C(=S)S` is “inactive”; for `CNC(=O)CSP(=O)(OC)OC` it is “inactive”.
Consider `CN1C2CCC(C)(C)C1CC(OC(=O)C(O)(c1cccs1)c1cccs1)C2` (stereo not given), for which the Potency result was “inactive”.
Next, `CC(=O)[O-].CC(=O)[O-].[Co+2]`: 21.9 µM (active); `CN=C=O`: “inactive”; `CC(=O)C(Cl)C(=O)N(C)C` (stereo not given): “inactive”.
Next, `CC1CN1` (stereo not given): “inactive”; `CCC1(CC)C(=O)N=C(O)NC1=O`: “inactive”.
`COc1c2c(cc3c1OCO3)CCN(C)C2`: the Potency result is “inactive”.
The entry for `Clc1cc(Cl)c(-c2cc(Cl)c(Cl)cc2Cl)cc1Cl` is “inactive”; for `ClSC(Cl)(Cl)Cl` it is “inactive”.
As for `CCCCON=O`, the Potency entry was “inactive”.
The entry for `CN/C(=N\[N+](=O)[O-])NCc1cnc(Cl)s1` is “inactive”.
Consider `Cc1ccccc1OP(=O)(Oc1ccccc1C)Oc1ccccc1C`, for which the Potency entry is “inactive”.
Next, `CCC(C)Nc1c([N+](=O)[O-])cc(C(C)(C)C)cc1[N+](=O)[O-]` (stereo not given): “inactive”; `O=c1c2ccccc2c(=O)c2c1cc(Cl)c1[nH]c3c([nH]c12)c(Cl)cc1c(=O)c2ccccc2c(=O)c13`: “inactive”; `CO/N=C(/C1=NOCCO1)c1ccccc1Oc1ncnc(Oc2ccccc2Cl)c1F`: “inactive”.
Turning to `CCCC[N+]1(C)CCCC1` (tested in a mixture with another compound), the Potency entry is “inactive”.
As to `CC(Cc1ccc2c(c1)OCO2)NO` (stereo not given), the Potency entry was “inactive”.
The entry for `c1ccc(N=NNc2ccccc2)cc1` is “inactive”; for `Cc1cc(C2CC2)nc(Nc2ccccc2)n1` it is “inactive”.
Next, `O=[N+]([O-])c1ccc(CCl)cc1`: “inactive”.
For `CCO/N=C(\CC)C1=C(O)CC(c2c(C)cc(C)cc2C)CC1=O` (stereo not given), the Potency result is “inactive”.
In the case of `CC(C)(C)c1ccc(OP(=O)(Oc2ccccc2)Oc2ccccc2)cc1`, the Potency result is “inactive”.
Next, `CNC(=O)O/N=C(\C)C(C)S(C)(=O)=O` (stereo not given): “inactive”.
Turning to `CSC(=O)c1c(C(F)F)nc(C(F)(F)F)c(C(=O)SC)c1CC(C)C`, the Potency entry is “inactive”.
Next, `O=P(Cl)(Cl)Cl`: “inactive”; `CCCCC(CC)COC(=O)c1ccccc1C(=O)OCC(CC)CCCC` (stereo not given): “inactive”.
With `BrCCCBr`, the Potency entry was “inactive”.
Next, `Nc1ccc(Cl)cc1C(=O)c1ccccc1F`: “inactive”; `CCCCn1cc[n+](C)c1.[Cl][Fe-]([Cl])([Cl])[Cl]`: “inactive”.
